# UGM FP inh: M. tuberculosis UGM enzyme inhibitors, primary screen, biochemical, fluorescence polarization, single point; UDP-galactopyranose mutase (Mycobacterium tuberculosis (strain ATCC 25618 / H37Rv)), …; purified UGM, fluorescence polarization probe displacement; inhibition, % at 10 µM; 320,000 compounds, 0.06% hits; in the data active = inhibition above about 10%, passing the limit was not always enough
# Mtb betalactam: beta-lactam sensitization of Mtb H37Rv, H37Rv; M. tuberculosis H37Rv growth with meropenem, percent inhibition; inhibition, % at 25 µM; 330,000 compounds, 0.27% hits; call rule not given here;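 also: growth measured after seven days incubation then overnight dye step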
# RecA intein inh: Mtb RecA intein splicing inhibitors, primary screen, biochemical, fluorescence, HTS. Protein RecA (Mycobacterium tuberculosis (strain ATCC 25618 / H37Rv)), P9WHJ3. cell-free RecA intein splicing. inhibition, % (concentration not given with the values). 290,000 compounds, 0.75% hits. AID 2221, 2009; in the data active = inhibition above about 30%
# Rv3671c protease: Rv3671c serine protease inhibitors, primary screen, biochemical, fluorescence polarization, M. tuberculosis H37Rv. P9WHR9. AID 2606, 2010. inhibition, % at 5.96 µM. 320,000 compounds, 0.048% hits; in the data active = inhibition above about 38%;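 also: extracellular domain of Rv3671c used as enzyme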
# Target sequence (P9WHR9 whole entry, looked up, the tested form may be a part): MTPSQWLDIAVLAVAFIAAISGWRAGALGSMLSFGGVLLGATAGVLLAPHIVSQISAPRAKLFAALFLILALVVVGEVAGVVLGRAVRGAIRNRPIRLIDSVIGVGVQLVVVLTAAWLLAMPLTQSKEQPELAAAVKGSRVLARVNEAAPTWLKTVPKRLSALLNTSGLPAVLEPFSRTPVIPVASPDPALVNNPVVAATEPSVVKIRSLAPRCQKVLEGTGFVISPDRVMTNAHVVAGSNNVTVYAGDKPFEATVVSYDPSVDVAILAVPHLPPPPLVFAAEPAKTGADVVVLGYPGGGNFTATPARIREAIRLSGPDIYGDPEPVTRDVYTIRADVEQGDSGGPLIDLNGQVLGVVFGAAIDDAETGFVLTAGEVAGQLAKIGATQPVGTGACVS
# FBA Mtb inh: Mtb FBA enzyme inhibitors, primary screen, biochemical, fluorescence, strain H37Rv; purified M. tuberculosis FBA, fluorescence read-out; inhibition, % at 1 µM; 360,000 compounds, 2.3% hits
# GDH-TPI counter-1: GDH-TPI coupling enzyme inhibitors, primary screen, artefact control for M. tuberculosis FBA inhibitor project, biochemical, absorbance, full deck; inhibition, % at 4.8 µM; 360,000 compounds, 1.2% hits; GDH-TPI coupled enzyme counterscreen, NADH absorbance; AID 588335, 2011; in the data active = inhibition above about 30%
# Mtb FBA inh conf: M. tuberculosis aldolase blockers, biochemical, fluorescence, strain H37Rv, confirmation. inhibition, % at 1 µM. AID 651616, 2012. purified M. tuberculosis FBA, fluorescence read-out. 5,600 compounds, 78% hits. shares compounds with FBA Mtb inh
# GDH-TPI counter-2: GDH-TPI coupling enzyme inhibitors, artefact control for M. tuberculosis FBA inhibitor project, biochemical, fluorescence, high throughput; GDH-TPI coupled enzyme counterscreen; AID 652141, 2013; shares compounds with FBA Mtb inh; inhibition, % at 1 µM; 5,600 compounds, 81% hits; in the data active = inhibition above about 10%
# Numbers stand for hits; . = inactive; ? = inconclusive; / = no result given; + = active, no number. This is a sample that favours compounds with a hit; in the whole collection about 4% have one here. Rule as the data show it, unless noted: active = inhibition above about 27%; inactive = the rest.
SMILES,UGM FP inh,Mtb betalactam,RecA intein inh,Rv3671c protease,FBA Mtb inh,GDH-TPI counter-1,Mtb FBA inh conf,GDH-TPI counter-2
Cc1ccc(-c2c(C#N)c(N)nc3c2CCCCCC3)o1,.,.,.,.,31.5,.,51.2,38.2
Cc1ccc(NC(=O)c2sc3nc(N4CCOCC4)c4c(c3c2N)CC(C)(C)OC4)cc1,.,.,.,.,.,.,/,/
Cc1ccc(-n2nc(C)c3c2OC(N)=C(C#N)C3c2ccncc2)cc1 (configuration not stated),.,.,/,.,.,.,/,/
O=C(CN1C(=O)c2ccccc2S1(=O)=O)c1ccc(F)c(F)c1,.,.,.,.,.,.,/,/
C=CCOC(=O)COc1cc(C)cc2oc(=O)c3c(c12)CCC3,.,.,.,.,57.0,.,+,169.6
CCOc1c2ccc(C(=O)NC3CCCc4ccccc43)cc2nn1C (configuration not stated),.,.,.,.,59,.,30,22
O=C(O)c1ccc(/C=N/n2cc(-c3ccccc3)[nH]c2=S)cc1,.,.,.,.,37.4,.,49.6,38.3
COc1cccc(CN2CCN(Cc3cccc(Oc4ccccc4)c3)CC2)c1OC,.,.,.,.,37,.,.,.
O=C(c1nc2nc(-c3ccc(Cl)cc3)cc(C(F)(F)F)n2n1)N1CCOCC1,.,.,.,.,33,.,121,94
O=C(NCCc1ccccc1)C(=S)N1CCCCC1,.,.,.,.,.,.,/,/
Cc1oc2ccccc2c1-c1cn2c(n1)SCC2,.,.,.,.,102,.,52,41
CCCCN1C(=O)C(CC(=O)NC(c2ccccc2)c2ccccc2)CC(C(=O)N(C(C)C)C(C)C)=C1C (configuration not stated),/,/,/,/,.,.,/,/
Cc1ccc(-c2nc3ccc(C)cn3c2CC(=O)N(C)C)cc1,.,.,.,.,52,.,56,47
c1ccc(Nc2ccc3ccccc3c2)cc1,/,/,/,/,33,.,145,97
O=C(Nc1ccc(-n2cnnn2)cc1)c1cccc(S(=O)(=O)N2CCCC2)c1,.,.,/,.,.,.,/,/
COc1ccccc1CN1C(=O)C(Cc2ccccc2)ON=C1c1ncccc1C (configuration not stated),/,/,/,/,.,.,/,/
Oc1ccc(-c2cn3ccccc3n2)cc1,.,.,.,.,57,.,.,.
Cc1cccn2c(=O)c(C=NCCO)c(NCc3ccco3)nc12,.,.,.,.,39,.,+,+
CCCCNc1c(-c2cccc(-c3ccc(OC)cc3)c2)nc2cc(C)ccn12,.,.,/,.,29.0,.,65.8,57.5
O=c1[nH]cnc2c1ccn2C1OC(CO)C(O)C1O (configuration not stated),/,/,/,/,.,.,/,/
C#CCOc1ccc(C2C3=C(CC(C)(C)CC3=O)N(CC(=O)O)C3=C2C(=O)CC(C)(C)C3)cc1,.,.,.,.,92,.,.,.
CCN(C(=O)c1ccc2c(OC)n(CC)nc2c1)c1ccc(OC)cc1,.,.,.,.,31,.,.,.
CCOC(=O)C(=O)C1=CN(Cc2ccccc2)C=C(C#N)C1,.,.,.,.,29,.,98,70
Cc1ccc(-n2[nH]c(C)c(C=Nc3ccc4[nH]c(=O)[nH]c4c3)c2=O)cc1,.,.,.,.,.,.,/,/
COC(=O)C(NC(=O)CCc1c(C)nc2c(c(C)nn2-c2ccccc2)c1C)C(C)C (configuration not stated),.,.,.,/,43,.,57,48
SMILES,UGM FP inh,Mtb betalactam,RecA intein inh,Rv3671c protease,FBA Mtb inh,GDH-TPI counter-1,Mtb FBA inh conf,GDH-TPI counter-2
Nc1c(C(=O)N/N=C/c2ccc(Cl)cc2)cnn1-c1ccccc1,.,.,.,.,.,.,/,/
COCOc1ccc(-c2cc(=O)c3c(OCOC)cc(OCOC)cc3o2)cc1,.,.,.,.,64,.,106,64
COc1cc(/C=N\NC(=O)c2c(C)nc3cc(C)ccn23)ccc1O,.,.,.,.,.,.,/,/
COc1cccc(C(=O)OCC(=O)c2ccc(Br)s2)c1OC,.,.,/,.,.,.,/,/
CCOc1cc(C(=O)N/N=C/c2cn(-c3ccccc3)nc2-c2cc3ccccc3o2)cc(OCC)c1OCC,/,/,/,/,.,.,/,/
COc1ccc(/C=C2/C(=O)N(c3c(F)c(F)c(F)c(F)c3F)N=C2C)cc1,.,.,.,.,.,.,/,/
COc1ccc(C(C(=O)NCC2CCCO2)N(C(=O)c2snc(C(N)=O)c2N)c2ccc(C)cc2)cc1OC (configuration not stated),/,/,.,/,.,.,/,/
CCN(CC)CCCNC(=O)CCC(=O)Nc1ccc2nc(N3CCCCC3)cc(C)c2c1,.,.,.,.,108,.,87,95
COC(=O)c1ccc(-n2c(C)ccc2-c2ccccc2)cc1,.,.,.,.,.,.,/,/
CCOCCCn1c(=N)c(C(=O)NCc2ccc3c(c2)OCO3)cc2c(=O)n3ccccc3nc21,/,/,.,/,/,/,/,/
Cc1ccc(C2OCC(C)([N+](=O)[O-])CO2)cc1 (configuration not stated),/,/,/,/,.,.,/,/
Cc1c(OC(C)C(=O)NCc2ccccn2)ccc2c3c(c(=O)oc12)CCCC3 (configuration not stated),.,.,.,.,68,.,.,.
O=C(N/N=C/C(Br)=C\c1ccccc1)c1n[nH]c2c1CCC2,.,?,.,.,.,.,/,/
COc1ccc(OC(C)C(=O)NC2CCCCCC2)cc1 (configuration not stated),.,.,.,.,.,.,/,/
CCNc1nc(Oc2ccc(C#N)cc2)cc(C(F)(F)F)n1,.,.,.,.,56,.,131,88
CCOc1ccc(Cl)cc1CSc1n[nH]c(CC)n1,.,.,.,.,35,.,.,.
Cn1ncc(Cl)c1C(=O)Nc1ccc(CN2CCCCC2)cc1,.,.,.,.,.,.,/,/
COCCCNC(=S)N(CCO)Cc1cc2cc3c(cc2[nH]c1=O)OCO3,.,.,.,/,31,.,+,+
CCC(=O)Nc1cc2c3c(c1)CCC(=O)N3CCC2,.,.,.,.,.,.,/,/
Cc1c(C(=O)O)cccc1-c1ccc(/C=N/Nc2ccc(Br)cc2)o1,.,.,.,.,.,.,/,/

# Source: PubChem (several laboratories)
